Reference: PubChem BioAssay (EPA / NIEHS)
Calls of active or inactive are those of the source. The calls were made as follows: active = hit-call score of the fitted dose curve at least 0.9, where 1 is the maximum; inactive = score below 0.9.

assay: APR_HepG2_MitoticArrest_72hr: Apredica 72-hour HepG2 Assay for Mitotic Arrest (AID 2282918); settings: high-content imaging, actives raise or lower the signal
Experimental: APR_HepG2_72hr is a cell-based, multiplexed-readout assay that uses HepG2, a human liver cell line, with measurements taken at 72 hours after chemical dosing in a 384-well plate.APR_HepG2_MitoticArrest_72hr is one of 10 assay component(s) measured or calculated from the APR_HepG2_72hr assay. It is designed to make measurements of cell phenotype, a form of morphology reporter, as detected with fluorescence intensity signals by HCS Fluorescent Imaging technology.Data from the assay component APR_HepG2_MitoticArrest_72hr was analyzed into 1 assay endpoint. This assay endpoint, APR_HepG2_MitoticArrest_72hr, was analyzed with bidirectional fitting relative to DMSO as the negative control and baseline of activity. Using a type of morphology reporter, measures of protein for gain or loss-of-signal activity can be used to understand the signaling at the pathway-level as they relate to the gene . Furthermore, this assay endpoint can be referred to as a primary readout, because this assay has produced multiple assay endpoints where this one serves a signaling function. To generalize the intended target to other relatable targets, this assay endpoint is annotated to the cell cycle intended target family, where the subfamily is arrest.
Cells were treated with dimethyl sulfoxide (DMSO) as a solvent control at a final concentration of 0.5% v/v or with compounds in DMSO with a resulting final DMSO concentration of 0.5% v/v. Compound treatment was done at concentrations of 0.39, 0.78, 1.56, 3.12, 6.24, 12.5, 25, 50, 100, and 200 uM in duplicate on each plate. Cells were treated with compounds for 1, 24, or 72 hr. Carbonyl […] m-chloro-phenylhydrazone (CCCP) and taxol were used as positive controls for mitochondrial function and cytoskeletal stability, respectively; DMSO served as the negative control for this experiment. Cells were fixed by the direct addition of 50 uL formaldehyde in Hank's Balanced Salt Solution (HBSS) to a final concentration of 3.7%. After incubation in the fixation medium for 30 min at room temperature (293-298 K), cells were rinsed twice with HBSS and treated with cell permeabilization buffer (16 uL of 0.5% Triton X-100) for 10 min at room temperature (293-298 K) before labeling. For mitochondrial membrane potential and mitochondrial measurements, pre-fixed cells were incubated with 50 uL of MitoTracker Red CMXRos (Invitrogen) at a concentration of 250 nM for 30 min before fixation. In the remaining cases, post-fixed cells were labeled by incubation with a multiplexed mixture of primary antibodies in HBSS for 60 min at room temperature (293-298 K) to detect immunoreactivity of c-Jun (1:500), phospho-histone H3 (1:100), phospho-histone H2A.x (1:200), p53 (1:400), alpha-tubulin (1:200) and Hoechst 33342 (2 ug/mL). Cells were labeled for multiplexed imaging on two separate plates: a) Hoechst 33342, MitoTracker Red, phospho-histone H3, and alpha-tubulin, and b) Hoechst 33342, phospho-histone H2A.x, and c-Jun. A final rinse with HBSS (50 uL) was performed before analysis. The primary and secondary antibodies for the proteins were phospho-histone H3 (rabbit anti-phospho-histone H3 and FITC-donkey anti-rabbit IgG), phospho-histone H2A.x (mouse anti-phospho-histone H2A.x and FITC-donkey anti-mouse IgG), c-Jun (rabbit anti-phospho-c-Jun and Cy3-donkey anti-rabbit IgG), p53 (sheep anti-p53 and Cy5-donkey anti-sheep IgG), alpha-tubulin (mouse anti-alpha-tubulin and Cy5-donkey anti-mouse IgG). These antibodies are available as the CellCiphr HepG2 assay kit (Millipore).Digital images of each well were captured using a Cellomics ArrayScan VTI (Thermo Scientific Cellomics) (0.8 NA objective, 0.63x optical coupler, and XF-93 filter set) at 20x magnification. The images were acquired using the autofocus feature of the ArrayScan instrument, which entails the following steps. First, the camera focuses on channel 1 (Hoechst 33342), where nuclei are identified. Second, a Z offset of 1 um is used for capturing mitochondria (MitoTracker Red). […]

Row | SMILES | outcome | AC50
1 | CN=C=S | inactive | 
2 | CC1(C)C(C(=O)OC(C#N)c2cccc(Oc3ccccc3)c2)C1(C)C (stereo not given) | inactive | 
3 | C=C(C)CN(CC)c1c([N+](=O)[O-])cc(C(F)(F)F)cc1[N+](=O)[O-] | inactive | 
4 | CCOP(=O)(OCC)Oc1nc(Cl)c(Cl)cc1Cl | inactive | 
5 | Cn1c(-c2ccccc2)cc(-c2ccccc2)[n+]1C | inactive | 
6 | N#Cc1c[nH]cc1-c1cccc2c1OC(F)(F)O2 | inactive | 
7 | COC(=O)N(C(=O)N1CO[C@@]2(C(=O)OC)Cc3cc(Cl)ccc3C2=N1)c1ccc(OC(F)(F)F)cc1 | inactive | 
8 | O=C(Nc1ccccc1-c1ccc(Cl)cc1)c1cccnc1Cl | inactive | 
9 | Cc1nc(N(C)C)nc(OC(=O)N(C)C)c1C | inactive | 
10 | CC(C)NC(=O)N1CC(=O)N(c2cc(Cl)cc(Cl)c2)C1=O | inactive | 
11 | COCC(=O)N(c1c(C)cccc1C)C(C)C(=O)OC (stereo not given) | inactive | 
12 | CC(C)C1(C)N=C(c2ncccc2C(=O)O)NC1=O (stereo not given) | inactive | 
13 | Cc1c(COC(=O)[C@@H]2[C@H](/C=C(\Cl)C(F)(F)F)C2(C)C)cccc1-c1ccccc1 | inactive | 
14 | CCOc1nc(C(Cl)(Cl)Cl)ns1 | inactive | 
15 | CC1(C)C(C=C(Cl)Cl)C1C(=O)OC(C#N)c1cccc(Oc2ccccc2)c1 (stereo not given) | inactive | 
16 | CS(=O)(=O)c1ccc(C(=O)C2C(=O)CCCC2=O)c([N+](=O)[O-])c1 | inactive | 
17 | CC(C)N1C(=O)N(c2ccccc2)CSC1=NC(C)(C)C | inactive | 
18 | CC1(C)CCC(=Cc2ccc(Cl)cc2)C1(O)Cn1cncn1 (stereo not given) | inactive | 
19 | COc1ccc(-c2ccccc2)cc1NNC(=O)OC(C)C | inactive | 
20 | O=C1C2CC=CCC2C(=O)N1SC(Cl)(Cl)Cl (stereo not given) |  | 100 µM (active)

Row | SMILES | outcome | AC50
21 | CCN(CC)c1nc(C)cc(OP(=S)(OC)OC)n1 | inactive | 
22 | Nc1cnn(-c2ccccc2)c(=O)c1Cl | inactive | 
23 | CCCN(CC)CC1COC2(CCC(C(C)(C)C)CC2)O1 (stereo not given) |  | 70.2 µM (active)
24 | CCOC(=O)C(C)OC(=O)c1cc(Oc2ccc(C(F)(F)F)cc2Cl)ccc1[N+](=O)[O-] (stereo not given) | inactive | 
25 | COP(=O)(OC)O/C(C)=C/C(=O)N(C)C | inactive | 
26 | N#CN=C1SCCN1Cc1ccc(Cl)nc1 | inactive | 
27 | CC(C)Oc1cccc(NC(=O)c2ccccc2C(F)(F)F)c1 | inactive | 
28 | COCC(C)N(C(=O)CCl)c1c(C)csc1C (stereo not given) |  | 103 µM (active)
29 | O=C(O)c1c(Cl)ccc2cc(Cl)cnc12 | inactive | 
30 | CC1(C)CON(Cc2ccccc2Cl)C1=O | inactive | 
31 | CCNP(=S)(OC)O/C(C)=C/C(=O)OC(C)C (stereo not given) | inactive | 
32 | CC(C)N1C(=O)c2ccccc2NS1(=O)=O | inactive | 
33 | CCCCC(O)(Cn1cncn1)c1ccc(Cl)cc1Cl (stereo not given) | inactive | 
34 | Cc1ccc(N=CN(C)C=Nc2ccc(C)cc2C)c(C)c1 |  | 82.4 µM (active)
35 | O=P(O)(O)CCCl | inactive | 
36 | COC(=O)c1c(C(F)F)nc(C(F)(F)F)c(C2=NCCS2)c1CC(C)C | inactive | 
37 | Cc1cnc(C2=NC(C)(C(C)C)C(=O)N2)c(C(=O)O)c1 (stereo not given) | inactive | 
38 | CCCC(=NOCC)C1=C(O)CC(CC(C)SCC)CC1=O (stereo not given) | inactive | 
39 | CC(C)=CC1C(C(=O)OCc2coc(Cc3ccccc3)c2)C1(C)C (stereo not given) | inactive | 
40 | COCc1cnc(C2=NC(C)(C(C)C)C(=O)N2)c(C(=O)O)c1 (stereo not given) | inactive | 
